# Many of the other results were omitted from the sample, so the strongest signals are more common in it than they were.
# B1: Threefoil (Haloarcula marismortui) (protein)
# chain: GSSHHHHHHHHHHSSGLVPRGSHMGDGYYKLVARHSGKALDVENASTSDGANVIQYSYSGGDNQQWRLVDLGDGYYKLVARHSGKALDVENASTSDGANVIQYSYSGGDNQQWRLVDLGDGYYKLVARHSGKALDVENASTSDGANVIQYSYSGGDNQQWRLVDL
# Assays:
# Experiment in all cases: glycan array binding signal (z-score within array); higher = stronger binding
# Conditions in all cases: glycan notation: IUPAC condensed, linker removed
# [1] = biological target: Gal(b1-4)GlcNAc(b1-3)Gal(b1-4)GlcNAc(b1-3)Gal(b1-4)GlcNAc(b1-3)Gal(b1-4)GlcNAc(b1-3)Gal(b1-4)GlcNAc(b1-2)Man(a1-3)[Gal(b1-4)GlcNAc(b1-3)Gal(b1-4)GlcNAc(b1-3)Gal(b1-4)GlcNAc(b1-3)Gal(b1-4)GlcNAc(b1-3)Gal(b1-4)GlcNAc(b1-2)Man(a1-6)]Man(b1-4)GlcNAc(b1-4)[Fuc(a1-6)]GlcNAc
# Procedure, shortened: (§1)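 Negative Z-scores can be read as non-binding. The Z-score is calculated within each array and then averaged across arrays of one protein sequence at different concentrations or buffers and across linkers. Arrays, 3228 in all, were curated from the Consortium for Functional Glycomics database and kept only where the protein sequence was available.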
# [2] = biological target: Gal(b1-4)GlcNAc(b1-3)Gal(b1-4)GlcNAc(b1-3)Gal(b1-4)GlcNAc(b1-3)Gal(b1-4)GlcNAc(b1-3)Gal(b1-4)GlcNAc(b1-2)[Gal(b1-4)GlcNAc(b1-3)Gal(b1-4)GlcNAc(b1-3)Gal(b1-4)GlcNAc(b1-3)Gal(b1-4)GlcNAc(b1-3)Gal(b1-4)GlcNAc(b1-6)]Man(a1-6)[Gal(b1-4)GlcNAc(b1-3)Gal(b1-4)GlcNAc(b1-3)Gal(b1-4)GlcNAc(b1-3)Gal(b1-4)GlcNAc(b1-3)Gal(b1-4)GlcNAc(b1-2)Man(a1-3)]Man(b1-4)GlcNAc(b1-4)[Fuc(a1-6)]GlcNAc
# Procedure, shortened: as §1
# [3] = biological target: Gal(b1-4)GlcNAc(b1-3)[Fuc(a1-3)GlcNAc(b1-6)]Gal(b1-4)Glc
# Procedure, shortened: as §1
# [4] = biological target: Gal(b1-4)GlcNAc(b1-6)[Gal(b1-4)GlcNAc(b1-3)]GalNAc
# Procedure, shortened: as §1
# Gal3S(b1-4)GlcNAc = biological target: Gal3S(b1-4)GlcNAc
# Procedure, shortened: as §1
# [5] = biological target: Gal3S(b1-4)[Fuc(a1-3)]GlcNAc6S
# Procedure, shortened: as §1
# Gal6P(b1-4)GlcNAc = biological target: Gal6P(b1-4)GlcNAc
# Procedure, shortened: as §1
# [6] = biological target: GalNAc(a1-3)GalNAc(a1-3)Gal(a1-4)Gal(b1-4)GlcNAc
# Procedure, shortened: as §1
# GalNAc(b1-4)GlcNAc = biological target: GalNAc(b1-4)GlcNAc
# Procedure, shortened: as §1
# [7] = biological target: Glc(a1-6)Glc(a1-6)Glc(a1-6)Glc
# Procedure, shortened: as §1
# [8] = biological target: GlcNAc(a1-4)Gal(b1-4)GalNAc
# Procedure, shortened: as §1
# [9] = biological target: GlcNAc(a1-4)Gal(b1-4)GlcNAc(b1-3)Gal(b1-4)GlcNAc(b1-3)Gal(b1-4)GlcNAc
# Procedure, shortened: as §1
# [10] = biological target: GlcNAc(b1-2)Man(a1-3)[GlcNAc(b1-4)][GlcNAc(b1-2)Man(a1-6)]Man(b1-4)GlcNAc(b1-4)[Fuc(a1-6)]GlcNAc
# Procedure, shortened: as §1
# GlcNAc(b1-3)Gal(b1-4)Glc = biological target: GlcNAc(b1-3)Gal(b1-4)Glc
# Procedure, shortened: as §1
# [11] = biological target: GlcNAc(b1-3)Gal(b1-4)GlcNAc(b1-2)Man(a1-3)[GlcNAc(b1-3)Gal(b1-4)GlcNAc(b1-2)Man(a1-6)]Man(b1-4)GlcNAc(b1-4)[Fuc(a1-6)]GlcNAc
# Procedure, shortened: as §1
# [12] = biological target: GlcNAc(b1-6)Gal(b1-4)GlcNAc
# Procedure, shortened: as §1
# GlcNAc(b1-6)GalNAc = biological target: GlcNAc(b1-6)GalNAc
# Procedure, shortened: as §1
# Man(b1-4)GlcNAc = biological target: Man(b1-4)GlcNAc
# Procedure, shortened: as §1
# [13] = biological target: Neu5Ac(a2-3)Gal(b1-3)GalNAc(b1-4)[Neu5Ac(a2-8)Neu5Ac(a2-3)]Gal(b1-4)Glc
# Procedure, shortened: as §1
# [14] = biological target: Neu5Ac(a2-3)Gal(b1-3)GlcNAc(b1-3)Gal(b1-3)GlcNAc
# Procedure, shortened: as §1
# [15] = biological target: Neu5Ac(a2-3)Gal(b1-3)GlcNAc(b1-3)GalNAc
# Procedure, shortened: as §1
# [16] = biological target: Neu5Ac(a2-3)Gal(b1-3)GlcNAc6S
# Procedure, shortened: as §1
# [17] = biological target: Neu5Ac(a2-3)Gal(b1-4)GlcNAc6S
# Procedure, shortened: as §1
# [18] = biological target: Neu5Ac(a2-3)Gal(b1-4)[Fuc(a1-3)]GlcNAc(b1-6)[Neu5Ac(a2-3)Gal(b1-3)]GalNAc
# Procedure, shortened: as §1
# [19] = biological target: Neu5Ac(a2-3)[GalNAc(b1-4)]Gal(b1-4)Glc
# Procedure, shortened: as §1
# [20] = biological target: Neu5Ac(a2-6)Gal(b1-4)GlcNAc(b1-3)Gal(b1-4)GlcNAc(b1-3)Gal(b1-4)GlcNAc
# Procedure, shortened: as §1
# [21] = biological target: Neu5Ac(a2-6)Gal(b1-4)GlcNAc(b1-3)GalNAc
# Procedure, shortened: as §1
# [22] = biological target: Neu5Ac(a2-6)GlcNAc(b1-4)GlcNAc(b1-4)GlcNAc
# Procedure, shortened: as §1
# [23] = biological target: Neu5Ac(a2-8)Neu5Ac(a2-3)[Gal(b1-3)GalNAc(b1-4)]Gal(b1-4)Glc
# Procedure, shortened: as §1
# [24] = biological target: Neu5Ac(b2-6)Gal(b1-4)GlcNAc
# Procedure, shortened: as §1
binder,measurement,setting,value
B1,glycan array binding signal (z-score),[1],2.83
same,glycan array binding signal (z-score),[2],3.49
same,glycan array binding signal (z-score),[3],3.85
same,glycan array binding signal (z-score),[4],0.738
same,glycan array binding signal (z-score),Gal3S(b1-4)GlcNAc,-0.158
same,glycan array binding signal (z-score),[5],-0.038
same,glycan array binding signal (z-score),Gal6P(b1-4)GlcNAc,-0.211
same,glycan array binding signal (z-score),[6],-0.227
same,glycan array binding signal (z-score),GalNAc(b1-4)GlcNAc,-0.003
same,glycan array binding signal (z-score),[7],-0.157
same,glycan array binding signal (z-score),[8],-0.271
same,glycan array binding signal (z-score),[9],-0.208
same,glycan array binding signal (z-score),[10],-0.223
same,glycan array binding signal (z-score),GlcNAc(b1-3)Gal(b1-4)Glc,-0.299
same,glycan array binding signal (z-score),[11],-0.052
same,glycan array binding signal (z-score),[12],0.035
same,glycan array binding signal (z-score),GlcNAc(b1-6)GalNAc,-0.181
same,glycan array binding signal (z-score),Man(b1-4)GlcNAc,0.763
same,glycan array binding signal (z-score),[13],-0.245
same,glycan array binding signal (z-score),[14],-0.139
same,glycan array binding signal (z-score),[15],-0.266
same,glycan array binding signal (z-score),[16],-0.17
same,glycan array binding signal (z-score),[17],-0.364
same,glycan array binding signal (z-score),[18],0.108
same,glycan array binding signal (z-score),[19],-0.269
same,glycan array binding signal (z-score),[20],-0.154
same,glycan array binding signal (z-score),[21],-0.163
same,glycan array binding signal (z-score),[22],-0.141
same,glycan array binding signal (z-score),[23],-0.146
same,glycan array binding signal (z-score),[24],-0.309
